Screens as filed in PubChem.
In the library only some 17% were active in any assay of this set; here they are far more common.
TDP1 cell noCPT: qHTS for Inhibitors of human tyrosyl-DNA phosphodiesterase 1 (TDP1): qHTS in cells in absence of CPT; AID 686978, 2013; 420,000 tested, 15% active; DT40 Tdp1-/- hTDP1 cells, no CPT, ATP luminescence, 48 h; Potency, µM (titrated, usually from 46.2 µM), for the others: at the top dose activity change, negative = growth inhibition, actives largely listed as inhibitors; further: on the % scale 0 is the no-effect control and ±100 the full control effect; nearly all actives have a fitted effect of over 55% in size
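Growth of hTDP1-complemented DT40 Tdp1-knockout cells is measured by ATP luminescence after at least 48 hr compound exposure at 37 °C, with DMSO substituting for the 20 nM CPT used in the parallel screen.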
HT1080-NT tox: kills 2HG-producing HT-1080-NT fibrosarcoma cells; HT-1080-NT fibrosarcoma viability, CellTiter-Glo ATP luminescence, 48 h; Potency, µM (series often up to 46.1 µM), inactives show at the top dose activity, negative = less viability, hits mostly cytotoxic; 360,000 tested, 1.6% active; AID 686970;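 further: NT is the 2HG producing partner of a matched IDH1 knockdown line; 0% = DMSO-treated cells and -100% = media-only wells without cells; nearly all actives have a fitted effect of over 55% in size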
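Read-out is CellTiter-Glo luminescence after 10 minutes at room temperature, following 48 hours' compound treatment of HT-1080-NT cells (750 cells/well, RPMI, 5% FBS, 37 degrees C).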
HepG2 tox: HepG2 cytotoxicity, counter-screen for TGF-b inhibitors; 410,000 tested, 0.76% active; Potency, µM (series often up to 46.1 µM), for inactives: top-dose activity change, negative = cytotoxicity, actives largely listed as cytotoxic; AID 588856; HepG2 CAGA-GFP viability, ATP luminescence, 18 h
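HepG2 CAGA-GFP cells (1000/well, DMEM with 1% FBS) received compound, then TGF-beta at 500 pg/mL final, and were incubated 18 hours at 37 degrees C. Viability was read by CellTiter-Glo luminescence. Media-only wells were set as complete cell-killing and DMSO as no toxicity.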
TGFb inhibitor: blocks TGF-b signaling; HepG2 CAGA-GFP TGF-b/SMAD3 reporter, GFP fluorescence, 18 h; TGF-beta stimulated, 500 pg/mL final; Potency, µM (doses to about 46.1 µM), inactives show top-dose activity, negative = inhibition, most hits filed as inhibitors; 410,000 tested, 1.2% active; further: on the % scale 0 is the no-effect control and ±100 the full control effect; nearly all actives have a fitted effect of over 65% in size
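HEPG2 CAGA-GFP cells (1000/well, DMEM with 1% FBS) were pre-incubated 2 h at 37 degrees C, given compound by pin tool, then stimulated with TGF-beta at 500 pg/mL final for 18 h before per-cell GFP fluorescence imaging.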
DT40 TDP1 CPT: growth inhibition of DT40 Tdp1-/-;hTDP1 cells with camptothecin (screen for TDP1 inhibitors); chicken DT40 Tdp1-/-;hTDP1 cells + 20 nM CPT, ATP luminescence, 48 h; Potency, µM (titrated, usually from 46.2 µM), for the others: at the top dose activity change, negative = growth inhibition, actives largely listed as inhibitors; 420,000 tested, 12% active; AID 686979; further: on the % scale 0 is the no-effect control and ±100 the full control effect; nearly all actives have a fitted effect of over 55% in size
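Chicken DT40 Tdp1-/- cells stably complemented with human TDP1 were seeded at 400 cells/well in medium containing 20 nM camptothecin, exposed to pin-transferred compounds, and grown at 37 °C for at least 48 hr. Viability was read as ATP luminescence.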
HT1080 IDH1KD tx: kills HT-1080 cells with IDH1 knockdown; AID 686971; 360,000 tested, 2% active; Potency, µM (series often up to 46.1 µM), for inactives: at the highest dose activity, negative = toxicity, hits mostly cytotoxic; HT-1080 IDH1 knockdown viability, ATP luminescence, 48 h;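 further: 0% = DMSO wells and -100% = cell-free medium wells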
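Cytotoxicity counter-line: IDH1KD HT-1080, 48 h, CellTiter-Glo. Curves classed by r2, magnitude and activity.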
An asterisk follows results filed as active; ? = inconclusive; . = no result shown; [ ] = another dose, or the depositor's remark. The call rests on the fitted dose curve; in most records, active means well fitted curve in the direction sought with a large enough effect; inconclusive means small, poorly fitted or top-dose-only effect, or another doubt; inactive means no such curve, though single readings can be large; an effect the other way counts as inactive or inconclusive. Potency means the concentration at half of the fitted maximal effect.

SMILES	TDP1 cell noCPT	HT1080-NT tox	HepG2 tox	TGFb inhibitor	DT40 TDP1 CPT	HT1080 IDH1KD tx
COC(=O)c1ccccc1NC(=O)CSc1nc2ncccc2[nH]1	-24.4%	5.0%	-4.9%	9.8%	-3.1%	10.2%
CCOc1ccc(-c2c(C)nn3c(C)c(C(=O)NCCc4ccccc4)cnc23)cc1OCC	5.17µM*	.	-3.5%	0.4%	?	.
COc1ccc(Cl)cc1Cn1c(C)c(C(=O)NCc2cccc([N+](=O)[O-])c2)sc1=O	?	-0.1%	-4.6%	-4.7%	?	1.7%
Cc1nn2c(-c3ccccn3)ccnc2c1Cl	5.2%	4.3%	6.4%	6.1%	-3.0%	4.6%
O=C(NCc1cccnc1)C(=O)NCC1CCCO1 (stereo unspecified)	5.9%	22.2%	12.4%	1.5%	1.2%	13.5%
Cc1ccc(C(=O)c2cn(Cc3ccccc3)c3c(F)cc(F)cc3c2=O)cc1	?	.	1.8%	23.4%	?	.
Cc1ccc(NC(=O)COC(=O)C(NS(=O)(=O)c2ccc(Cl)cc2)C(C)O)cc1C (stereo unspecified)	?	1.0%	-24.1%	-17.5%	25.9µM*	0.6%
Cc1cccc(OCCSc2nnc(-c3ccoc3C)n2C)c1	20.6µM*	5.9%	2.4%	-3.6%	23.1µM*	13.1%
COc1cc(C2C(C#N)=C(N)N(c3cccnc3)C3=C2C(=O)CCC3)ccc1O (stereo unspecified)	-0.8%	2.3%	9.8%	-5.4%	-0.6%	25.7%
Cc1ccc(CSCCNC(=O)c2ccc(Cl)c(S(=O)(=O)N3CCOCC3)c2)cc1	18.4µM*	-2.0%	-27.1%	?	?	-25.5%
CC(NC(=O)/C(C#N)=C/c1ccc(Cl)c([N+](=O)[O-])c1)c1ccccc1 (stereo unspecified)	3.66µM*	?	-111.6%	?	3.66µM*	?
COc1ccc(N2C(=O)CSC23C(=O)N(CC(N)=O)c2ccccc23)cc1 (stereo unspecified)	-5.8%	.	1.3%	1.4%	18.1%	.
CCc1ccc(C(=O)c2cnc3ccc(F)cc3c2S(=O)(=O)c2ccccc2)cc1	5.8µM*	.	-20.8%	2.8%	5.17µM*	.
Cc1ccccc1OCC(=O)Nc1cccc(N(C)S(C)(=O)=O)c1	-29.3%	1.6%	2.0%	-17.3%	-21.6%	13.5%
CCN(CC)CCN1C(=O)c2oc3ccccc3c(=O)c2C1c1cccc(Br)c1 (stereo unspecified)	0.5%	-8.5%	2.4%	?	-7.4%	-1.5%
OC(c1ccccc1)c1cccnc1 (stereo unspecified)	6.9%	-0.2%	-12.7%	0.0%	-13.6%	-1.9%
Cc1ccc(N(Cc2ccccc2)C(=O)c2cccc(S(=O)(=O)N3CCN(C)CC3)c2)cc1	?	5.1%	-4.4%	-0.4%	?	8.0%
Cn1ncc2c(N3CCN(c4ccccc4F)CC3)ncnc21	23.1µM*	6.2%	-19.6%	-13.0%	?	-4.7%
COc1ccc(-c2noc(CCC(=O)Nc3ccc4c(c3)OCCO4)n2)cc1	14.6µM*	-24.7%	-12.5%	?	16.4µM*	-22.2%
CCCC[C@@H]1Cc2[nH][nH]c(=O)c2[C@H](c2ccc(C(C)C)cc2)O1	?	22.3%	.	.	?	0.6%
COc1cccc(N2CCN(C(=O)C3CCCN(S(=O)(=O)c4ccc(Br)s4)C3)CC2)c1 (stereo unspecified)	?	.	-21.7%	?	?	.
O=C(Nc1ccccc1C(=O)O)c1cc(S(=O)(=O)N2CCCCC2)c(Cl)cc1Cl	11.6µM*	-3.1%	-5.7%	-24.6%	23.1µM*	-1.0%
Fc1ccc(Nc2ccnc(-c3ccccc3C(F)(F)F)n2)cc1	?	.	.	.	11.6µM*	.
CCOc1ccccc1NC(=O)c1ccc(C(=O)Nc2ccccc2OCC)cc1	-12.4%	.	4.0%	31.8%	-11.3%	.
CCOc1ccc(NC(=O)CSc2nccn(-c3ccc4c(c3)OCCO4)c2=O)cc1	14.6µM*	-3.1%	0.0%	-8.8%	-27.5%	-5.7%
SMILES	TDP1 cell noCPT	HT1080-NT tox	HepG2 tox	TGFb inhibitor	DT40 TDP1 CPT	HT1080 IDH1KD tx
COc1cc(-c2nc(-c3ccccc3)c(-c3cc([N+](=O)[O-])ccc3C)[nH]2)cc(OC)c1OC	16.4µM*	-16.5%	-6.2%	-36.3%	18.4µM*	-1.9%
O=C1c2[nH]nc(-c3ccccc3O)c2C(c2cccc(Cl)c2)N1Cc1cccnc1 (stereo unspecified)	?	.	-22.5%	-6.2%	?	.
CN(c1cccc(NC(=O)COc2ccc(Cl)cc2Cl)c1)S(C)(=O)=O	?	-17.7%	-19.0%	-29.8%	20.6µM*	?
COC(=O)CN1C(=O)N/C(=C/c2ccc(C)o2)C1=O	6.6%	12.3%	-8.5%	0.0%	-26.4%	5.3%
CN1CCN(c2ncc3nc(-c4cccs4)c(=O)n(Cc4cccs4)c3n2)CC1	?	.	.	.	18.4µM*	.
O=C(Nc1cccc([N+](=O)[O-])c1)c1ccncc1	-20.2%	22.2%	-9.7%	?	0.1%	19.5%
O=C(N/N=C/c1cccnc1)c1cc(-c2ccc(Br)cc2)nc2ccccc12	8.2µM*	?	-8.7%	?	11.6µM*	?
COc1ccc(OC)c(S(=O)(=O)NC(C)(C)C)c1	-11.7%	-0.6%	-10.5%	2.6%	-22.4%	0.6%
COC(=O)C1CCN(Cc2ccc3c(c2)CN(C(=O)c2cc(C)on2)CCO3)CC1	-17.5%	.	.	.	9.5%[9.04 µM]	.
Cc1ccc(-c2csc(NC(=O)CSC3=NCCS3)n2)cc1	-28.7%	-3.6%	-24.0%	?	?	-2.8%
COC(=O)c1ccc(COC(=O)CCc2nc(-c3ccccc3)c(-c3ccccc3)o2)cc1	-20.9%	7.6%	40.9%	-6.5%	-3.5%	6.3%
